Hits are enriched below; roughly 1.4% of the tested compounds scored in any of these assays.
AMA1-RON2 inh: inhibitors of Plasmodium falciparum AMA1-RON2 interaction; AlphaScreen AMA1-biotinylated RON2 peptide binding; Potency, µM (doses to about 58.2 µM), for inactives: at the highest dose activity change, negative = inhibition, hits mostly inhibitors; 0.2% of 360,000 active;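 also: 0% = vehicle wells and -100% = peptide control; nearly all actives have a fitted effect of over 45% in size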
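AMA1 (3D7) with his tag at 25 nM final met compounds first, then biotinylated RON2 peptide at 25 nM; detection used donor plus acceptor beads, 10 µg/mL apiece, read by AlphaScreen after 30 min at room temperature.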
SARS PLP yeast: inhibitors of SARS-CoV papain-like protease in yeast | S. cerevisiae expressing SARS-CoV PLpro, growth rescue | Potency, µM (highest dose often 32.9 µM), without a hit: top-dose activity, positive = growth rescue, hits mostly activators | 0.19% of 330,000 active | AID 485353; calls by dose curve; also: 0% is about no effect; nearly all actives have a fitted effect of over 55% in size
AmpC inh no detg: inhibitors of E. coli AmpC beta-lactamase without detergent; P00811; AmpC nitrocefin hydrolysis, absorbance 480 nm, 0.0001% Triton; Potency, µM (titrated, usually from 57.1 µM), for inactives: top-dose activity change, negative = inhibition, actives largely listed as inhibitors; 0.52% of 330,000 active;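 also: plate controls were no compound for no effect and no enzyme for full effect; nearly all actives have a fitted effect of over 20% in size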
Target sequence (P00811 whole entry, looked up): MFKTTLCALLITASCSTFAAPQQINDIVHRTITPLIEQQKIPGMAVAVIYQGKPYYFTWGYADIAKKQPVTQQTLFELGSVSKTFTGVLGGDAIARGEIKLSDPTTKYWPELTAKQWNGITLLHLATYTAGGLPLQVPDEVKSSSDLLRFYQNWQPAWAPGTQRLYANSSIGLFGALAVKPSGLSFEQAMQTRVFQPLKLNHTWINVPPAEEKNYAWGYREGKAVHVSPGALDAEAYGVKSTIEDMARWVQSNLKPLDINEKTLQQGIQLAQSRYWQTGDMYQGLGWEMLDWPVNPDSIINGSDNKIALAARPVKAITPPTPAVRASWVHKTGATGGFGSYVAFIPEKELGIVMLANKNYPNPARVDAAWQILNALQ
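20 mM phosphate pH 7.0 + 0.01% (detergent screen) or 0.0001% Triton X-100; 5.3 nM AmpC reagent; cpd preinc 15 min RT; nitrocefin (800 uM stock) to start; A480 q20 s × 4 min; Activity was normalised to no-enzyme and no-compound control wells.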
AmpC detergent: AmpC beta-lactamase inhibition with detergent present | P00811 | AmpC hydrolysis of nitrocefin, absorbance 480 nm, 0.01% Triton | Potency, µM (top dose mostly 114 µM), without a hit: at the highest dose activity change, negative = inhibition, usual class: inhibitors | 0.041% of 370,000 active | AID 485294;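 also: 0% = no-compound wells and -100% = no-enzyme wells; nearly all actives have a fitted effect of over 25% in size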
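20 mM phosphate pH 7.0 + 0.01% (detergent screen) or 0.0001% Triton X-100; 5.3 nM AmpC reagent; cpd preinc 15 min RT; nitrocefin (800 uM stock) to start; A480 q20 s × 4 min; Activity was normalised to no-enzyme and no-compound control wells.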
VACV Venus inh: vaccinia inhibition (Venus reporter); Potency, µM (doses to about 36.5 µM), inactives show top-dose activity change, negative = inhibition, most hits filed as inhibitors; 0.46% of 330,000 active; AID 720580; Vaccinia virus Venus reporter expression, fluorescence; calls by dose curve; tested in A549 cells; also: % is scaled to controls: 0 for no effect and ±100 for the full control effect; nearly all actives have a fitted effect of over 30% in size
Vaccinia mCherry: vaccinia inhibition (mCherry reporter) | Potency, µM (highest dose often 36.5 µM), for the others: at the highest dose activity change, negative = inhibition, actives largely listed as inhibitors | 0.63% of 310,000 active | AID 720579 | Vaccinia virus mCherry reporter infection, fluorescence; calls by dose curve; tested in A549 cells; also: % is scaled to controls: 0 for no effect and ±100 for the full control effect; nearly all actives have a fitted effect of over 35% in size
* marks the source's active call; other numbers are inactive results; i = inactive; ? = inconclusive; nt = no result shown. Unless noted, calls follow the shape of the dose curve; as a rule, active = well fitted curve in the direction sought with a large enough effect; inconclusive = small, poorly fitted or top-dose-only effect, or another doubt; inactive = no such curve, though single readings can be large; an effect the other way counts as inactive or inconclusive. Potency is read from the fitted curve at half-maximal effect.

SMILES	AMA1-RON2 inh	SARS PLP yeast	AmpC inh no detg	AmpC detergent	VACV Venus inh	Vaccinia mCherry
COC(C)(C)CCCC(C)C/C=C/C(C)=C/C(=O)O (stereo not drawn)	nt	nt	nt	nt	-1.4%	i
O=Cc1cccc(C=O)c1	nt	nt	nt	nt	-18.1%	i
CCOc1ccc(N2C(=O)c3[nH]nc(-c4ccc(OC)cc4)c3C2c2cccs2)cc1 (stereo not drawn)	nt	nt	nt	1.0%	?	?
Cc1nn(CC(=O)N/N=C/c2cccs2)c(C)c1[N+](=O)[O-]	4.7%	0.0%	-0.5%	2.0%	-9.5%	-9.4%
O=C(CCCSc1nc(-c2ccco2)cc(C(F)(F)F)n1)Nc1ccc2c(c1)OCO2	-6.2%	nt	nt	14.6%	?	nt
CCc1nc(N)nc(N)c1-c1ccc(Cl)c(N=[N+]=[N-])c1	1.7%	nt	nt	nt	5.62µM*	?
CN(C)c1nc(N/N=C/c2ccccc2O)nc(Nc2ccc(F)cc2)n1	40.1%	-21.7%	-37.2%	-3.2%	?	7.94µM*
O=[N+]([O-])c1ccccc1/C=N\N1CCN(Cc2ccccc2Cl)CC1	20µM*	4.1%	-17.9%	?	nt	nt
O=c1cc(N2CCc3ccccc3C2)[nH]c(=O)n1-c1ccccc1Cl	-1.8%	2.9%	10µM*	-1.0%	14.0%	0.5%
CC(C)=CCOc1cc2oc(=O)ccc2cc1O	nt	nt	nt	nt	-4.8%	-15.9%
CC(=NNC(=S)N1CC2CCC(CC2)C1)c1ccncn1	?	nt	nt	nt	6.31µM*	1.58µM*
COCC(=O)N/N=C/c1c(C)[nH]n(-c2ccccc2)c1=O	50.5%	5.5%	-17.9%	1.0%	-3.3%	-11.6%
O=C(CSc1nc(-c2ccccc2)nc2c1Cc1ccccc1O2)N1CCCCC1	nt	nt	nt	8.7%	-9.9%	-10.5%
C[C@]12C=CC(=O)C=C1CCC1C2C(=O)C[C@]2(C)C1CC[C@]2(O)C(=O)CO (stereo partly drawn)	nt	nt	nt	nt	-2.5%	-10.5%
CCOc1ccc2cc(S(=O)(=O)N3CCOCC3)ccc2c1	-4.7%	-0.9%	0.398µM*	-1.8%	-11.6%	-17.0%
Cc1cc(C(=O)CSc2nncs2)c(C)n1Cc1ccco1	22.4µM*	0.8%	-24.2%	7.2%	-11.9%	-9.5%
COC(=O)[C@@H](NC(=O)O[C@@H]1C(=O)c2cc(Br)ccc2O[C@H]1c1cccc(OC)c1)C(C)C	nt	-10.2%	-21.7%	?	nt	nt
CCN1CCN(Cc2ccc(NC(=O)c3ccc(C)c(NC(=O)c4cccc(-c5cn[nH]c(=O)c5)c4)c3)cc2C(F)(F)F)CC1	-21.5%	-5.7%	172.4%	?	7.08µM*	?
CC1O[C@@H](O[C@@H]2C(O)C[C@H](O[C@@H]3C(O)C[C@@H](OC4CC[C@@]5(C)C6CC(O)[C@@]7(C)C(C8=CC(=O)OC8)CC[C@@]7(O)C6CC[C@@H]5C4)OC3C)OC2C)CC(O)[C@H]1O (stereo partly drawn)	nt	nt	nt	nt	1µM*	1µM*
COc1ccc(C(=O)N/N=C/c2cc(Br)ccc2O)cc1OC	97.2%	4.4%	-3.1%	-5.5%	-18.8%	17.8µM*
CCOc1cc(/C=N/N=C(/N)c2nonc2N)cc(Br)c1OCc1ccc(Cl)cc1	-7.0%	1.9%	15.8µM*	3.2%	nt	nt
O=C(C[C@H]1C[C@H](C(=O)N2CCOCC2)[C@@]2(CCC3CCCC3)c3[nH]c4cc(-c5ccco5)ccc4c3CCN2C1=O)NCCc1ccccn1	?	-0.1%	159.5%	nt	10µM*	?
CCCCNC(=O)COC(=O)c1c2c(nc3ccccc13)/C(=C/c1cccs1)CC2	37.5%	-19.4%	25.1µM*	-4.7%	?	-12.6%
N/C(=N\OC(=O)c1cc([N+](=O)[O-])ccc1Cl)c1ccccn1	17.6%	1.1%	-9.2%	0.7%	-11.3%	-9.3%
Cn1cnnc1SCC(=O)Nc1nc(-c2ccccc2)cs1	1.6%	-1.5%	-21.0%	79.4µM*	-0.3%	-14.9%
SMILES	AMA1-RON2 inh	SARS PLP yeast	AmpC inh no detg	AmpC detergent	VACV Venus inh	Vaccinia mCherry
C/C(CC(=O)Nc1ccc(Cl)cc1Cl)=N\NC(=O)c1ccco1	66.1%	-11.3%	7.94µM*	-11.9%	-25.4%	?
CCCCN(CC)CCNC(=S)Nc1ccc2nc(N3CCN(C)CC3)cc(C)c2c1	1.8%	-2.7%	53.0%	5.2%	?	12.6µM*
COc1ccccc1-c1cc2nc(NCCc3ccc(S(N)(=O)=O)cc3)ccn2n1	-1.4%	nt	nt	nt	-7.7%	i
Cc1onc(-c2ccccc2)c1C(=O)NC(=S)NNC(=O)c1ccc(O)cc1	48.2%	0.9%	-36.5%	-10.7%	-22.1%	-18.1%
CCCOc1ccc(C(=O)Nc2nc(C)c(Cc3ccc4c(c3)OCO4)s2)cc1	0.0%	-4.4%	-19.1%	-9.1%	10µM*	?
CN(C)CCCNC(=O)/C(=C/c1ccc(-c2ccc([N+](=O)[O-])cc2)o1)NC(=O)c1ccccc1	7.9%	-0.8%	104.1%	1.7%	nt	nt
COC(=O)c1ccc(N2CCc3ccccc32)c([N+](=O)[O-])c1	12.6µM*	-3.8%	-23.8%	-11.8%	nt	nt
C/C(CC(=O)Nc1ccc(C)c(Cl)c1)=N\NC(=O)c1ccco1	61.4%	-1.4%	-1.7%	4.6%	-13.0%	-4.3%
C=CC(=O)N1C/C(=C/c2ccc(Cl)cc2)C(=O)/C(=C\c2ccc(Cl)cc2)C1	?	nt	nt	nt	5.62µM*	2.82µM*
COc1cc(NC(=O)N2CCc3nc(Nc4cc(Cl)cc(Cl)c4)ncc3C2)cc(OC)c1OC	0.0%	nt	nt	nt	?	?
COc1cccc(/C=N\NC(=O)c2ccc(Cn3cc(Br)c([N+](=O)[O-])n3)o2)c1O	41.5%	5.1%	11.9%	3.9%	?	1.26µM*
Cc1ccc(Cl)cc1NC(=O)CC(O)(C(F)(F)F)C(F)(F)F	0.7%	-28.7%	-16.1%	0.3%	28.2µM*	?
COCc1c(C(=O)N2CCN(C3CCCC3)CC2)cnn1-c1nccc(-c2cccs2)n1	nt	nt	nt	nt	-7.8%	-11.7%
COc1cc(=O)n2c(c1C(=O)NCc1ccco1)CCN(C(=O)c1c(F)ccc(F)c1F)CC2	nt	nt	nt	nt	0.0%	i
CC(C)c1ccc(NC(=O)c2cc3c([nH]c2=O)CC(C)(C)CC3=O)cc1	nt	nt	nt	nt	-4.3%	21.5%
C#CCn1c(=NC(=O)c2ccc(S(=O)(=O)N3CCc4ccccc4C3)cc2)sc2cc(S(N)(=O)=O)ccc21	-3.5%	-7.7%	-28.8%	-13.8%	7.94µM*	6.31µM*
CCCCNc1c(-c2cccc(-c3ccc(OC)cc3)c2)nc2ccc(C)cn12	-7.8%	0.1%	-2.5%	-4.9%	?	12.6µM*
CC1C(c2ccccc2)OCCN1C (stereo not drawn)	-9.5%	nt	nt	nt	-0.6%	i
Cc1onc(-c2ccccc2)c1C(=O)NNC(=O)c1ccccc1Br	49.1%	2.5%	-49.1%	-6.1%	nt	nt
